Experiment [1] concerns the target ATP-dependent 6-phosphofructokinase (Trypanosoma brucei brucei) (UniProt O15648). In words: qHTS Assay to Find Inhibitors of T. brucei phosphofructokinase: hit validation (AID 492961).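 Also: luminescence reports ADP formed as PFK phosphorylates fructose-6-phosphate with ATP.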 In a few lines: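 Inhibition of parasite PFK is measured as reduced ADP formation, quantified via luciferase after ATP depletion. Assay used 0.1 mM ATP, 0.5 mM F6P, 1.25 nM enzyme, 45 min incubation.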

Experiment [2] is described as follows: S16 Schwann cell viability assay (CellTiter-Glo assay) (AID 624031). Also: nearly all actives have a fitted effect of over 70% in size. In a few lines:
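Native S16 Schwann cells (rat), serum-containing medium, overnight attachment then 24 h drug exposure at 37 °C/5% CO2. CellTiter-Glo ATP signal; normalized to cell-free and vehicle wells.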
Background: ATP-based viability assays read luminescence as a measure of living cells.

Experiment [3] can be described thus: S16 Schwann cell PMP22 intronic element firefly luciferase assay (AID 624032). Also: nearly all actives have a fitted effect of over 30% in size. In a few lines: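 Rat S16 Schwann cells stably carrying firefly luciferase driven by a PMP22 intronic element, in 10% FBS, treated 24 h at 37 C. ONE-Glo luminescence normalized to PTC124 control and DMSO (0%); curves classed by r2, magnitude and activity.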
The nature of experiment [4]: S16 Schwann cell PMP22 intronic element beta-lactamase assay (AID 624044; calls by dose curve; also: nearly all actives have a fitted effect of over 15% in size). The procedure, abridged:
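Rat S16 Schwann cells with beta-Lac driven by a PMP22 intronic element, compound-treated 24 h at 37 °C. LiveBLAzer FRET B/G read: 460 nm normalized to potassium clavulanate vs DMSO; 535 nm FRET as viability; concentration-effect curves classified.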

Another experiment relates to 3D7. Put plainly: qHTS profiling for inhibitors of Plasmodium falciparum proliferation (AID 504749). Also: nearly all actives have a fitted effect of over 60% in size. Also: potency is read from the fitted curve at half-maximal effect. The note with it: P. falciparum in erythrocytes, SYBR Green DNA, 72 h; series mostly up to 28.7 µM. In a few lines: (§1)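 P. falciparum-infected erythrocytes (0.3% parasitemia, 2.5% hematocrit) incubated with compound 72 h at 37 C, 5% CO2. Parasite DNA detected by SYBR Green after lysis, overnight at room temperature; normalised to 0.29 uM artemisinin and DMSO.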

The next experiment concerns 7G8. The experiment is described as above. The note with it: P. falciparum in erythrocytes, SYBR Green DNA, 72 h; series mostly up to 28.7 µM. The procedure, abridged:
as §1

A further experiment has as its system AA1029. The description is as above. As to conditions: P. falciparum in erythrocytes, SYBR Green DNA, 72 h; series mostly up to 28.7 µM. In a few lines:
as §1

Another experiment deals with CP260. Described as above. The note with it: P. falciparum in erythrocytes, SYBR Green DNA, 72 h; series mostly up to 28.7 µM. In a few lines:
as §1

Another experiment relates to CP291. Described as above. The note with it: P. falciparum in erythrocytes, SYBR Green DNA, 72 h; series mostly up to 28.7 µM. In a few lines: as §1
In another experiment the test system is CP297. The description is as above. As to conditions: P. falciparum in erythrocytes, SYBR Green DNA, 72 h; series mostly up to 28.7 µM. The procedure, abridged:
as §1

A further experiment concerns CP315. Described as above. As to conditions: P. falciparum in erythrocytes, SYBR Green DNA, 72 h; series mostly up to 28.7 µM. In a few lines:
as §1

In a further experiment the test system is CP335. Described as above. As to conditions: P. falciparum in erythrocytes, SYBR Green DNA, 72 h; series mostly up to 28.7 µM. In a few lines: as §1
In a further experiment the test system is DIV14. The description is as above. As to conditions: P. falciparum in erythrocytes, SYBR Green DNA, 72 h; series mostly up to 28.7 µM. The procedure, abridged:
as §1

In another experiment the test system is Dd2. The description is as above. As to conditions: P. falciparum in erythrocytes, SYBR Green DNA, 72 h; series mostly up to 28.7 µM. The procedure, abridged:
as §1

The subject of another experiment is HB3. The experiment is described as above. As to conditions: P. falciparum in erythrocytes, SYBR Green DNA, 72 h; series mostly up to 28.7 µM. The procedure, abridged: as §1
The test system of the next experiment is ICS. The description is as above. As to conditions: P. falciparum in erythrocytes, SYBR Green DNA, 72 h; series mostly up to 28.7 µM. The procedure, abridged:
as §1

A further experiment has as its system JCK. Described as above. The note with it: P. falciparum in erythrocytes, SYBR Green DNA, 72 h; series mostly up to 28.7 µM. The procedure, abridged:
as §1

For another experiment, the system named is TAB109. The experiment is described as above. As to conditions: P. falciparum in erythrocytes, SYBR Green DNA, 72 h; series mostly up to 28.7 µM. In a few lines:
as §1

The subject of another experiment is TAB113. Described as above. As to conditions: P. falciparum in erythrocytes, SYBR Green DNA, 72 h; series mostly up to 28.7 µM. In a few lines: as §1
In the next experiment the test system is TAB165. Described as above. The note with it: P. falciparum in erythrocytes, SYBR Green DNA, 72 h; series mostly up to 28.7 µM. The procedure, abridged: as §1

Results filed as inconclusive are left out. Calls of active or inactive are those of the source. Unless noted, calls follow the shape of the dose curve; as a rule, active = well fitted curve in the direction sought with a large enough effect; inconclusive = small, poorly fitted or top-dose-only effect, or another doubt; inactive = no such curve, though single readings can be large; an effect the other way counts as inactive or inconclusive.

Chain of ATP-dependent 6-phosphofructokinase (Trypanosoma brucei brucei) (O15648 whole entry, looked up): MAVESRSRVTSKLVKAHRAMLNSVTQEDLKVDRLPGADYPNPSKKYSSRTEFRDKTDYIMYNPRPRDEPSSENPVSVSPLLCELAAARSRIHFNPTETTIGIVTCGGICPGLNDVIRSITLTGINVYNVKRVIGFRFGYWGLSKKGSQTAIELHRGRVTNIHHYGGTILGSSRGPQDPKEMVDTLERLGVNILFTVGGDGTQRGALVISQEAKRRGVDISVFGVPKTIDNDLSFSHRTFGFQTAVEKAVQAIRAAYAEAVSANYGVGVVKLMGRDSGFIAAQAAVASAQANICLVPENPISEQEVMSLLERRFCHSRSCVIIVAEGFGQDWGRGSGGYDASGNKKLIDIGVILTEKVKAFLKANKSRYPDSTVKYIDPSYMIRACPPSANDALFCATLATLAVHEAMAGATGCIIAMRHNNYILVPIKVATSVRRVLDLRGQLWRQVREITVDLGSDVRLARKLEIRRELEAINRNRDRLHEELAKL

Turning to `C[N+]1(C)[C@@H]2CC(OC(=O)[C@@H](CO)c3ccccc3)C[C@@H]1[C@H]1O[C@H]12` (stereo partly specified), the result in experiment [1] and in experiment [4] was inactive. The Potency entry (in experiment [2]; in experiment [3]; in the experiment on 3D7; in the experiment on 7G8; in the experiment on AA1029; in the experiment on CP260) was “inactive” throughout. Moreover, the Potency entry with CP291, in the experiment on CP297, in the experiment with CP315, in the experiment on CP335, in the experiment with DIV14 and with Dd2 was “inactive” each time. Moreover, the Potency entry in the experiment with HB3, in the experiment with ICS, in the experiment on JCK, in the experiment with TAB109, in the experiment with TAB113 and in the experiment on TAB165 was “inactive” throughout.

`N[C@H](COP(=O)(O)O)C(=O)O`: the molecule was classed as inactive in [1] and in experiment [4]. Further, the Potency entry (in experiment [2]; in experiment [3]; in the experiment on 3D7; in the experiment with 7G8; in the experiment on AA1029; in the experiment on CP260) was “inactive” each time. Moreover, the Potency entry in the experiment with CP291, with CP297, with CP315, in the experiment with CP335, with DIV14 and in the experiment with Dd2 was “inactive” throughout. Further, the Potency entry in the experiment with HB3, with ICS, with JCK, in the experiment with TAB109, in the experiment on TAB113 and in the experiment with TAB165 was “inactive” throughout.

For the molecule `CN(C)[C@H]1C(=O)C(C(=O)NCN2CCCC2)=C(O)[C@]2(O)C(=O)C3=C(O)c4c(O)cccc4[C@](C)(O)[C@H]3C[C@H]12`, the Potency entry (in experiment [2]; in experiment [3]; in the experiment on 3D7; in the experiment with 7G8; with AA1029; in the experiment with CP260) was “inactive” each time. Moreover, the Potency result in the experiment with CP291, in the experiment with CP297, in the experiment with CP315, in the experiment with CP335, with DIV14 and in the experiment on Dd2 was “inactive” in each case. For the same molecule, the Potency result with HB3, in the experiment on ICS, in the experiment on JCK, in the experiment with TAB109, in the experiment with TAB113 and in the experiment with TAB165 was “inactive” in each case. Moreover, the result in experiment [4] was inactive.

For `C[C@@H]1C[C@H]2[C@H]3C[C@@H](F)C4=CC(=O)C=C[C@]4(C)[C@@]3(Cl)[C@@H](O)C[C@@]2(C)[C@@H]1C(=O)COC(=O)C(C)(C)C`, the result in experiment [1] and in [4] was inactive. The Potency entry (in experiment [2]; in [3]; in the experiment on AA1029; in the experiment on CP291; in the experiment on CP297; in the experiment with CP315) was “inactive” throughout. Also, the Potency entry in the experiment with DIV14, in the experiment on JCK and with TAB165 was “inactive” throughout. Also, the Potency in the experiment with 3D7 is 12.6 µM (active); in the experiment with 7G8 it was 4.47 µM (active); in the experiment with CP260, 12.6 µM (active); in the experiment on CP335, 12 µM (active); in the experiment on Dd2, 12.6 µM (active); with ICS it was 6.31 µM (active).

The values are drawn from PubChem BioAssay (NCATS).
